The full list was thinned out, with hits kept by preference.
12-LOX inh = inhibitors of human 12S-lipoxygenase ALOX12; P18054; purified 12hLO, xylenol orange hydroperoxide absorbance; Potency, µM (doses to about 108 µM), actives largely listed as inhibitors; 1.1% of 580,000 active
Target sequence (P18054 whole entry, looked up): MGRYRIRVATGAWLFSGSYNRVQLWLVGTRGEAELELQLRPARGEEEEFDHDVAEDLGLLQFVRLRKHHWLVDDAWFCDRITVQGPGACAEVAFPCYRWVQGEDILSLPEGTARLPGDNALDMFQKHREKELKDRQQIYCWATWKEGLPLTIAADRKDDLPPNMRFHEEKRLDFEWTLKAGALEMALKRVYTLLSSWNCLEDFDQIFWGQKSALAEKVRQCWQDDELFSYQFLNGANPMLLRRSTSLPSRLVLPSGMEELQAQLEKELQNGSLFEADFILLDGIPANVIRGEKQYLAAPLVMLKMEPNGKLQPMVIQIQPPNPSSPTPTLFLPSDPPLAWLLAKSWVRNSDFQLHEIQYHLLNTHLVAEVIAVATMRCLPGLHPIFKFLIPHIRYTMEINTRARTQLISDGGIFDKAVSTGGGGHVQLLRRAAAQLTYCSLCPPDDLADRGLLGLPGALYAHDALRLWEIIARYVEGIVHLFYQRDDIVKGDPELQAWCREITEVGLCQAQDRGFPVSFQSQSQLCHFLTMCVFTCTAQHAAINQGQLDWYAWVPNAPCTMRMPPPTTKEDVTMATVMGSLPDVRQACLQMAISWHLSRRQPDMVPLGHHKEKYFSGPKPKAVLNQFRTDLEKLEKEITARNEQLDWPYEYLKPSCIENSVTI
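Purified human 12hLO (150 nM final) in 25 mM Hepes, 0.01% Triton X-100, pH 7.0 was preincubated 15 min at room temperature with compound. Then 40 uM arachidonic acid was added, 30 min. Hydroperoxide was read by Fe-XO absorbance ratio 573/405 nm.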
TDP1 cell CPT = growth inhibition of DT40 Tdp1-/-;hTDP1 cells with camptothecin (screen for TDP1 inhibitors). chicken DT40 Tdp1-/-;hTDP1 cells + 20 nM CPT, ATP luminescence, 48 h. Potency, µM (series often up to 46.2 µM), hits mostly inhibitors. 12% of 420,000 active. AID 686979; further: nearly all actives have a fitted effect of over 55% in size
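Chicken DT40 Tdp1-/- cells complemented with human TDP1, 400 cells/well, exposed to compounds plus 20 nM camptothecin for at least 48 h at 37 C; viability read as ATP content by CellTiter-Glo luminescence.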
IL-1B inflam inh = inflammasome signaling inhibition, IL-1 beta readout; activity change, % at 57.5 µM; THP-1 LPS/ATP IL-1B secretion, AlphaLISA, 16 h; hits give low values; 4.7% of 360,000 active; in the data active means activity change below about -50%; inconclusive means mostly about -30% to -49%
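Secreted IL-1B measured by AlphaLISA bead assay after 16 h compound exposure of THP-1 cells; compounds (final up to 57.5 uM) added 1 h before LPS (250 ng/mL) and ATP (1.25 mM) stimulation; lower signal means less secretion.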
HT1080 IDH1KD tx = kills HT-1080 cells with IDH1 knockdown | HT-1080 IDH1 knockdown viability, ATP luminescence, 48 h | 2% of 360,000 active | Potency, µM (doses to about 46.1 µM), hits mostly cytotoxic | AID 686971
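Cytotoxicity counter-line: IDH1KD HT-1080, 48 h, CellTiter-Glo. Curves classed by r2, magnitude and activity.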
DT40 TDP1 no CPT = qHTS for Inhibitors of human tyrosyl-DNA phosphodiesterase 1 (TDP1): qHTS in cells in absence of CPT | 15% of 420,000 active | DT40 Tdp1-/- hTDP1 cells, no CPT, ATP luminescence, 48 h | Potency, µM (titrated, usually from 46.2 µM), most hits filed as inhibitors; further: nearly all actives have a fitted effect of over 55% in size
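Growth kinetics read by CellTiter-Glo luminescence after ≥48 hr at 37 °C. Cells: DT40 Tdp1-/- stably carrying human TDP1, 400 per well, compound exposure in the absence of CPT (DMSO vehicle).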
HT1080-NT tox = kills 2HG-producing HT-1080-NT fibrosarcoma cells | HT-1080-NT fibrosarcoma viability, CellTiter-Glo ATP luminescence, 48 h | Potency, µM (series often up to 46.1 µM), hits mostly cytotoxic | 1.6% of 360,000 active;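 further: NT is the 2HG producing partner of a matched IDH1 knockdown line; nearly all actives have a fitted effect of over 55% in size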
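Fibrosarcoma NT cells, 750 per well in 5% FBS RPMI, were exposed to compound for 48 hours. Viability: CellTiter-Glo luminescence.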
Hits are given with their value; i = inactive; ? = inconclusive; nt = no result shown; ! = a repeat was not active; [ ] = remark or other dose. Unless noted, the call rests on the fitted dose curve; in most records, active means well fitted curve in the direction sought with a large enough effect; inconclusive means small, poorly fitted or top-dose-only effect, or another doubt; inactive means no such curve, though single readings can be large; an effect the other way counts as inactive or inconclusive.

SMILES	12-LOX inh	TDP1 cell CPT	IL-1B inflam inh	HT1080 IDH1KD tx	DT40 TDP1 no CPT	HT1080-NT tox
CC(=O)N1N=C(c2c(O)n(C)c(=O)n(C)c2=O)CC1c1ccccc1 (stereo not drawn)	i	?	i	?	15µM	i
Cc1cc2c(C(C)C)c(O)c(O)c(C=O)c2c(O)c1-c1c(C)cc2c(C(C)C)c(O)c(O)c(C=O)c2c1O	1.09µM!	5.8µM	nt	nt	5.8µM	nt
COc1ccc(Cn2c(=O)oc3ccc(C)cc32)cc1OC	i	15µM	i	i	18µM	i
CN(C)[C@@H]1CN(C(=O)Cc2cccnc2)CCC1(O)c1ccccc1 (stereo partly drawn)	i	nt	nt	nt	nt	nt
Cc1ccc2c(n1)N(C)[C@H](CO)CCN(CC(C)(C)C)C2	i	nt	nt	nt	nt	nt
CNCC(=O)c1ccc(O)c(O)c1	i	i	nt	nt	i	nt
O=C1CNC(c2ccccc2Cl)c2cc(Br)ccc2N1 (stereo not drawn)	?	i	i	i	8.2µM	i
C=CCN1C(=O)NC(=O)C(Cc2ccc(OC)c(OC)c2)C1=O (stereo not drawn)	i	i	i	i	i	i
N/C(=N\N=C\c1ccccc1F)N[N+](=O)[O-]	i	nt	nt	nt	nt	nt
Cc1ccc(NC(=O)NCc2ccc3c(c2)CCN3C(=O)c2ccccc2)c(Cl)c1	?	?	nt	nt	23µM	nt
CC(C)C(=O)c1cn(Cc2ccc(C#N)cc2)c2ccccc12	i	29µM	i	i	?	i
c1ccc(CN2CCc3nc4ccccc4cc3C2)cc1	i	?	i	i	i	i
CCN1[C@H](C(=O)OC)[C@@H](CO)[C@@H]2Cn3c(ccc(Br)c3=O)[C@@H]21	i	nt	nt	nt	nt	nt
c1ccc(CCN2CCOCC2)cc1	nt	i	nt	nt	i	nt
COC(=O)C1=C(c2cc3ccccc3s2)C[C@@H]2CC[C@H]1N2C(=O)NCc1ccc(C(F)(F)F)cc1	?	?	-52.0	?	18.4µM	?
CC12CCC(=O)C=C1CCC1C2CCC2(C)C1CC[C@]2(C)O (stereo partly drawn)	i	nt	nt	nt	nt	nt
Cc1cccc(-n2c(O)c(/C=C3/C(c4ccccc4)=Nc4ccccc43)c(=O)[nH]c2=O)c1	i	2.9µM	i	5.8µM	2.3µM	16µM
O=C(NCC1CCOCC1)c1cnc(Nc2ccc(Cl)cc2Cl)nc1C(F)(F)F	i	nt	nt	nt	nt	nt
O=c1[nH]c(=S)n(C2CC2)c(O)c1/C=N/Nc1ccccc1	?	i	i	2.31µM	i	?
COC(=O)C1=C(c2cc3ccccc3s2)C[C@@H]2CC[C@H]1N2C(=O)NCC1CC1	?	?	i	i	16.4µM	i
Cc1ccc(C(=O)N2[C@H]3CC[C@@H]2c2cnc(C)nc2C3)c(C)c1	i	nt	nt	nt	nt	nt
CCN(CC)C(=O)c1ccc(NC(=O)c2cc3ccc(OC)cc3nc2C)cc1	i	nt	nt	nt	nt	nt
O=C1CN=C(c2cccc(Br)c2)c2cc(Br)ccc2N1	?	i	?	?	16µM	?
COC(=O)C1=C(c2ccc(S(C)(=O)=O)cc2)C[C@@H]2CC[C@H]1N2C(=O)NCc1cccc2ccccc12	?	29µM	i	i	nt	i
CN1CCCC2(CCN(C(=O)c3ccco3)CC2)C1	i	i	nt	nt	i	nt
SMILES	12-LOX inh	TDP1 cell CPT	IL-1B inflam inh	HT1080 IDH1KD tx	DT40 TDP1 no CPT	HT1080-NT tox
CN(C)C(=O)Oc1ccc2c(=O)c(-c3ccc(Br)cc3)coc2c1	i	nt	nt	nt	nt	nt
CC(C)(C)NC(=O)NC(O)C(Cl)(Cl)Cl (stereo not drawn)	i	nt	nt	nt	nt	nt
CC1(C)CC2CC(C)(CN2c2ncnc3ccccc23)C1 (stereo not drawn)	i	8.2µM	-82.4	?	9.2µM	?
CN(C)CCc1c[nH]c2ccccc12	nt	i	nt	nt	i	nt
Cc1ccc(C)c(-n2c(C)nc3ccccc3c2=O)c1	i	?	i	i	?	?
O=C(NN=Cc1ccc2c(c1)CCC2)c1cccc([N+](=O)[O-])c1	i	?	i	i	?	i
CC(=O)OC12COC1CC(O)C1(C)C(=O)C(O)C3=C(C)C(O)CC(O)(C(OC(=O)c4ccccc4)C21)C3(C)C (stereo not drawn)	i	1.16µM	i	?	1.03µM	?
Cn1nc(C2CCCCC2)cc1[C@H]1CN2CC[C@H]1C[C@@H]2CNC(=O)c1ccc2c(c1)OCO2	i	nt	nt	nt	nt	nt
c1ccc(C2=NOC3(CCCN(Cc4ccccn4)C3)C2)cc1 (stereo not drawn)	i[6.33 µM]	nt	nt	nt	nt	nt
CSCCC(c1nnnn1-c1ccc2c(c1)OCCO2)N1CCC(n2c(=O)[nH]c3ccccc32)CC1 (stereo not drawn)	i	7.31µM	?	?	7.31µM	?
Cc1ccc(C)c(CN2C(=O)c3ccccc3Sc3ccc(C(=O)N4CCC5(CC4)OCCO5)cc32)c1	i	?	nt	nt	20.6µM	nt
c1ccc(SSc2ccccc2)cc1	i	12µM	-101	i	12µM	i
c1ccc(CN2CCC3(CC(c4cccnc4)=NO3)C2)nc1 (stereo not drawn)	i[6.33 µM]	nt	nt	nt	nt	nt
CCCC1=Nc2cc(C(=O)NCCc3ccc(OC)cc3OC)ccc2Sc2ccccc21	i	18.4µM	nt	nt	?	nt
COc1ccccc1CN1CCN(Cc2ccc(Cl)cc2)CC1	?	i	i	i	20.6µM	i
CN(C(=O)CNC(=O)OCc1ccccc1)c1ccc(Br)cc1C(=O)c1ccccc1Cl	i	3.3µM	i	?	2.3µM	?
COC(=O)C1=C(c2ccc(OCc3ccccc3)cc2)C[C@@H]2CC[C@H]1N2C(=O)NCc1ccccc1OC	i	16µM	i	i	8.2µM	i
COc1ccc(CC(N)c2csc(NC(=O)Nc3ccccc3Oc3ccccc3)n2)cc1 (stereo not drawn)	?	?	?	?	16µM	15µM
CCOC(=O)C1(c2ccccc2)CCN(CCC(=O)Nc2ccc(F)cc2)CC1	i	?	i	i	?	i
CC(C)(C)c1ccc(-c2cn(C[C@H]3CC4CCN3C[C@@H]4C(=O)Nc3ccccc3)nn2)cc1 (stereo partly drawn)	i	nt	nt	nt	nt	nt
Cc1ccc(N=Cc2c(O)n(-c3ccc(C)cc3)c(=O)[nH]c2=O)cc1	i	i	i	i	i	i
C=C1C([C@@H](O)C[C@H](C)C2O[C@@]3(CCCCO3)CC[C@H]2C)OC2CC[C@@]3(CC[C@@H](/C=C/[C@@H](C)C4CC(C)=C[C@]5(O4)O[C@H](C[C@@](C)(O)C(=O)O)CCC5O)O3)OC2[C@@H]1O (stereo partly drawn)	i[6.33 µM]	0.013µM	nt	nt	0.01µM	nt
CC(=O)C(C#N)c1ccccc1 (stereo not drawn)	i	nt	nt	nt	nt	nt
Cc1c(-c2cccc(Cl)c2)nc2ccccc2c1C(=O)N1CCC2(CC1)OCCO2	i	20.6µM	i	?	?	i
O=C(c1ccc2c3c(cccc13)CC2)C1CCCN(Cc2ncc[nH]2)C1 (stereo not drawn)	i	?	?	?	?	?
